We go through 51 compounds from paper PMC4336329 (PLoS ONE, 2015).

Molecules are shown by their SMILES. Hit rate of the full screen: of about 310,000 compounds, about 14,000 (4.5%) showed an effect of 50% or more. The effect is printed as a negative number. The full list was thinned out, with strong results kept by preference.
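Also: peak tail current of the secondary pulse compared with the same well before compound.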

Chain of human ether-à-go-go-related gene (hERG) potassium channel (Q12809 whole entry, looked up): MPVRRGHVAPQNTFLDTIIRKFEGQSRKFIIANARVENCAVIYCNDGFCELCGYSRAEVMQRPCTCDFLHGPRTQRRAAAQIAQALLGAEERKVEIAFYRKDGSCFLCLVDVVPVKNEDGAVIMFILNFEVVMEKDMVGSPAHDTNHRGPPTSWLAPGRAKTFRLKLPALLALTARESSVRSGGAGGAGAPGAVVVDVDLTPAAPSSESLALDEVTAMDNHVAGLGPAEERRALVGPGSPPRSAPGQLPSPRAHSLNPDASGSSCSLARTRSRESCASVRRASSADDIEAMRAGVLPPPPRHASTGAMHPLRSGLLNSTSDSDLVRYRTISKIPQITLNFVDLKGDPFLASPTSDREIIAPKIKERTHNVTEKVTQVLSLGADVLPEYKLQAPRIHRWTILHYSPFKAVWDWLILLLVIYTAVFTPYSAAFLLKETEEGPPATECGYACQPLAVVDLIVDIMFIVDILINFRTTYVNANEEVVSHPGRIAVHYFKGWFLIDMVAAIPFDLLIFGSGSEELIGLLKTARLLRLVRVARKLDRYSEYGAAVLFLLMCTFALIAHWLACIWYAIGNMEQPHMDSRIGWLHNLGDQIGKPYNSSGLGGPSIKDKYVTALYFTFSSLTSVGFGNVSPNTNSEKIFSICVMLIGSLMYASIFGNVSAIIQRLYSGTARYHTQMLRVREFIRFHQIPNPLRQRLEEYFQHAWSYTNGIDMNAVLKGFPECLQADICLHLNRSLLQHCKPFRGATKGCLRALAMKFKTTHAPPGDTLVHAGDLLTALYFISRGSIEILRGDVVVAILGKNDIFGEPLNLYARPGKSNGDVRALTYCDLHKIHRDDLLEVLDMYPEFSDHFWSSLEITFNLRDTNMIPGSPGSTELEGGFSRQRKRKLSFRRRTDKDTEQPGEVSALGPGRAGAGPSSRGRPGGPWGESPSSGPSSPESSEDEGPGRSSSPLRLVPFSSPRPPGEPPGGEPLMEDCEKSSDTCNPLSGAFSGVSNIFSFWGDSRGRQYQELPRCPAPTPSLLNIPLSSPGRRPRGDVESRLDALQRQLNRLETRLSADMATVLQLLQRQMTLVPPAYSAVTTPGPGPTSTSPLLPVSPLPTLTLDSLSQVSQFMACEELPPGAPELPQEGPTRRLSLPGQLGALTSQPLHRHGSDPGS

This experiment addresses human ether-à-go-go-related gene (hERG) potassium channel (human, UniProt Q12809). Kind of experiment: primary screen, population patch clamp on CHO cells stably expressing hERG; higher = less effect of the substance.
For the compound `COc1ccc(N2CC(C(=O)Nc3ccc(F)cc3F)CC2=O)cc1` (stereo not drawn), the “hERG current change (%, negative = inhibition) at 10uM” value turned out to be -0.618%.
Under `Cc1ccc(NC(=O)COC(=O)CCC(=O)c2ccc(Cl)cc2)cc1S(=O)(=O)N(C)C` stands -1.5%; under `COC(=O)c1ccccc1NC(=O)c1ccc(NS(C)(=O)=O)cc1`, -36.1%; under `COc1ccc(N2CCN(C(=O)CNC(=O)Cc3ccccc3)CC2)cc1`, -13.3%.
Under `C=CCOC(=O)/C(=C\c1cccc2ccccc12)NC(=O)c1ccccc1` stands -9.44%; under `Cn1cccc1CC(=O)NNC(=O)Nc1cccc(Cl)c1`, 18.9%; under `O=C(CN1CCOCC1)Nc1ccccc1Cl`, -8.73%.
As to `Cn1c(SCC(=O)N/N=C/C=C\c2ccccc2[N+](=O)[O-])nc2ccccc21`, the “hERG current change (%, negative = inhibition) at 10uM” value is listed as 10.4%.
In the case of `COc1ccc(C(=O)Nc2ccccc2C(=O)N2CCOCC2)cc1Br`, the “hERG current change (%, negative = inhibition) at 10uM” value is -17.3%.
Under `COc1ccc(C=O)cc1OS(=O)(=O)c1ccccc1[N+](=O)[O-]` stands -3.35%; under `CCCOc1ccc(/C=N/NC(=O)C(C)Sc2ccccn2)cc1OCC` (stereo not drawn), 14.9%; under `COc1cc(OC)c(NC2=NCCCCC2)cc1Cl`, -0.664%.
Under `CCCC(O)(CCC)C(=O)NNc1ccccc1` stands 12.4%; under `O=C(O)/C=C/C(=O)Nc1ccc(OC(F)(F)F)cc1Br`, 15.7%; under `N#C/C(=C\c1ccc(N2CCOCC2)o1)C(=O)NCC1CCCO1` (stereo not drawn), -0.262%.
Under `COc1cccc(-n2c(SCC(=O)NC3CCCC3)nnc2-c2ccco2)c1` stands -73.7%; under `CCC1CCCCN1C/C=C/c1ccccc1[N+](=O)[O-]` (stereo not drawn), -60.2%; under `Cc1ccc2c(c1)N(C(C)C(=O)NCCc1ccccc1)C(=O)CO2` (stereo not drawn), 7.21%.
On to `COc1ccc(NC(=O)CN(C)C(=O)CCC2CCCC2)cc1`, for which the “hERG current change (%, negative = inhibition) at 10uM” value is recorded as 5.49%.
Take `COCc1ccc(C(=O)NC2CCCN(Cc3ccccc3F)C2)o1` (stereo not drawn): the “hERG current change (%, negative = inhibition) at 10uM” value is 11.2%.
`COc1cccc(N2CCc3c(C)nc4ccc(Cl)cc4c32)c1`: the “hERG current change (%, negative = inhibition) at 10uM” value is -72.9%.
Consider `CN(C(=O)CSc1ncc(C(F)(F)F)cc1Cl)c1c(N)n(Cc2ccccc2)c(=O)[nH]c1=O`, for which the “hERG current change (%, negative = inhibition) at 10uM” value is 8.25%.
As for `COc1ccc(-c2cc3ccccc3n2CC(O)Cn2nc(C)cc2C)cc1` (stereo not drawn), the “hERG current change (%, negative = inhibition) at 10uM” value was 4.62%.
Regarding `Cc1noc(C)c1-c1nnc(-c2ccc(C(F)(F)F)cc2)o1`, the “hERG current change (%, negative = inhibition) at 10uM” value was 4.76%.
Under `COc1ccc(NC(=O)Nc2ncn(Cc3cccc(C(F)(F)F)c3)n2)cc1OC` stands -32.5%; under `COc1ccc(NS(=O)(=O)c2ccc(C(=O)N3CCN(Cc4ccccc4)CC3)cc2)cc1`, -17.1%.
Under `Cl.Fc1ccc(CN2C3=NCCN3c3ccccc32)cc1` stands -54.9%; under `COc1ccccc1OCC(O)Cn1c(=N)n(CCN2CCCCC2)c2ccccc21.Cl` (stereo not drawn), -65.4%; under `CCOC(=O)c1sc(NC(=O)c2ccc3ncsc3c2)nc1C`, 10.8%.
In the case of `CCOc1cc(C)c(Cl)cc1S(=O)(=O)n1nnc2ccccc21`, the “hERG current change (%, negative = inhibition) at 10uM” value is 6.52%.
Under `O=C(CN1CCN(S(=O)(=O)c2ccc(Br)cc2)CC1)Nc1ccc2c(c1)OCO2` stands -62.4%; under `O=C1N=C(N2CCc3ccccc3C2)S/C1=C\c1ccc(O)cc1`, -20.8%; under `CCOC(=O)c1ccc(NC(=O)Nc2ccon2)cc1`, 6.02%.
Under `Cc1ccc2cc(CN(Cc3ccco3)S(=O)(=O)c3c(C)ccc4nsnc34)c(=O)[nH]c2c1` stands 2.82%.
Under `Cn1c(C(=O)NCCN2CCN(c3ccccc3F)CC2)cc2c(=O)n(C)c3ccccc3c21` stands -4.62%; under `CCOC(=O)C1CCN(C/C=C/c2ccccc2)CC1`, -28.2%; under `COc1ccc(NC(=O)CN2CCC(C(N)=O)(N3CCCCC3)CC2)c(OC)c1`, 1.56%.
As to `O=C(CN1CCC(C(=O)c2cccc(Cl)c2)CC1)Nc1ccc(C(=O)O)cc1`, the “hERG current change (%, negative = inhibition) at 10uM” value was 16%.
Under `CN(C)c1ccc(CCc2ccc(N)cc2)cc1` stands 19.9%; under `CN(C)S(=O)(=O)c1ccc(N2CCCC2)c(C(=O)Nc2ccccc2OC(F)F)c1`, -54.2%; under `Nc1nc(Cl)cc(-c2ccccc2)n1`, -4.54%.
For `CC(=O)OC/C=C(\C)CCC=C(C)C`, the “hERG current change (%, negative = inhibition) at 10uM” value is -0.25%.
Under `CC(Oc1ccc(Cl)cc1)C(=O)N(C)CC(=O)Nc1ccc(N2CCOCC2)cc1` (stereo not drawn) stands 5.8%; under `COc1ccc(-n2nnc3c(SCC(=O)Nc4ccc5c(c4)OCCO5)ncnc32)cc1`, 0.643%; under `COc1cccc(OCc2cc(C(=O)N3CCN(c4ccccc4O)CC3)no2)c1`, 4.71%.
Under `Cc1nc2ccc([N+](=O)[O-])cc2c(=O)n1Cc1ccc(F)cc1` stands -26.2%.
Under `CCOC(=O)N1CCN(c2nnc(-c3ccccc3)c3ccccc23)CC1` stands -22%.
As to `Cc1ccc(NC(=O)C2CCCN(C(=O)c3ccc(Cl)cc3)C2)cc1` (stereo not drawn), the “hERG current change (%, negative = inhibition) at 10uM” value is reported as -33.4%.
Take `CN(Cc1ccccc1)C(=O)CCC1CCN(C(=O)CCC(F)(F)F)CC1`: the “hERG current change (%, negative = inhibition) at 10uM” value is -4.45%.
Under `Cc1occc1-c1nnc(SCC(=O)NC2CCCC2)n1-c1ccccc1` stands -74.8%; under `COc1cc(CNC(C)C23CC4CC(CC(C4)C2)C3)ccc1OCC(=O)NC(C)(C)C.Cl` (stereo not drawn), -4.99%.
